In PubChem BioAssay AID1159580 (chemical genetic matrix, 2015):
Values joined by “and” are separate entries in the source; they are usually repeats but may differ in a detail not shown here. Identical values can stand only once. Out of some 5,500 compounds screened, about 2,000 (36%) were called active. Inconclusive results (about 18%) are left out. Cut-off read from the data, not from the text of the source: active = normalized growth mostly below about 0.91 (no sharp cut-off); inconclusive = no clear call, values can overlap the other calls; inactive = mostly above about 0.92. The list shows a part of the results.

Experiment: chemical genetic growth profiling, strain panel (AID 1159580);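 note: tested at 20 µM; growth read once vehicle control cultures reached saturation at 30 °C; 1 = growth at the plate median or of vehicle wells; lower values mean less growth of the strain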
Details: S. cerevisiae deletion strains, growth OD
[1] = locus YAL013W, strain DEP1, stronger effect = lower value
[2] = locus YNL322C, strain KRE1, stronger effect = lower value
[3] = locus YPL055C, strain LGE1, stronger effect = lower value

Measured: normalized growth

O=c1ccc2ccccc2o1
inactive: [1] 1.02 | locus YAL021C, strain ccr4, stronger effect = lower value 1.01 | locus YAL026C, strain drs2, stronger effect = lower value 0.993 | locus YAL030W, strain snc1, stronger effect = lower value 0.99 | locus YBL061C, strain skt5, stronger effect = lower value 0.988 | locus YBR009C, strain hhf1, stronger effect = lower value 0.939 | locus YBR021W, strain FUR4, stronger effect = lower value 1 | locus YBR023C, strain chs3, stronger effect = lower value 0.996 | locus YBR171W, strain sec66, stronger effect = lower value 0.974 | locus YBR229C, strain ROT2, stronger effect = lower value 1.02 | locus YBR231C, strain swc5, stronger effect = lower value 0.964 | locus YBR279W, strain paf1, stronger effect = lower value 0.999 | locus YCL011C, strain gbp2, stronger effect = lower value 0.993 | locus YCL016C, strain dcc1, stronger effect = lower value 1.03 | locus YCL029C, strain bik1, stronger effect = lower value 0.992 | locus YCL069W, strain vba3, stronger effect = lower value 0.98 | locus YCR088W, strain abp1, stronger effect = lower value 0.982 | locus YDL005C, strain med2, stronger effect = lower value 0.976 | locus YDL035C, strain GPR1, stronger effect = lower value 1.01 | locus YDL040C, strain nat1, stronger effect = lower value 0.984 | locus YDL074C, strain BRE1, stronger effect = lower value 1.01 | locus YDL101C, strain DUN1, stronger effect = lower value 1.03 | locus YDL134C, strain PPH21, stronger effect = lower value 1.03 | locus YDL185W, strain tfp1, stronger effect = lower value 0.982 | locus YDL192W, strain arf1, stronger effect = lower value 0.988 | locus YDR001C, strain nth1, stronger effect = lower value 0.978 | locus YDR069C, strain doa4, stronger effect = lower value 0.987 | locus YDR101C, strain arx1, stronger effect = lower value 0.968 | locus YDR137W, strain rgp1, stronger effect = lower value 0.968 | locus YDR150W, strain NUM1, stronger effect = lower value 1 | locus YDR159W, strain sac3, stronger effect = lower value 0.945 | locus YDR162C, strain NBP2, stronger effect = lower value 1.04 | locus YDR195W, strain ref2 0.991 | locus YDR297W, strain sur2, stronger effect = lower value 0.973 | locus YDR318W, strain mcm21, stronger effect = lower value 1.01 | locus YDR334W, strain swr1, stronger effect = lower value 0.926 | locus YDR335W, strain msn5, stronger effect = lower value 0.985 | locus YDR388W, stronger effect = lower value 0.988 | locus YDR392W, strain spt3, stronger effect = lower value 0.956 | locus YDR502C, strain sam2, stronger effect = lower value 0.963 | locus YEL003W, strain gim4, stronger effect = lower value 0.957 | locus YEL037C, strain rad23, stronger effect = lower value 0.977 | locus YEL061C, strain CIN8 (second series), stronger effect = lower value 0.954 | locus YEL061C, strain CIN8, stronger effect = lower value 1.01 | locus YER015W, strain faa2, stronger effect = lower value 0.991 | locus YER016W, strain bim1, stronger effect = lower value 0.986 | locus YER110C, stronger effect = lower value 0.989 | locus YER111C, strain swi4, stronger effect = lower value 0.982 | locus YER155C, strain BEM2 (second series), stronger effect = lower value 0.937 | locus YER155C, strain BEM2, stronger effect = lower value 1.02 | locus YER167W, strain BCK2, stronger effect = lower value 1.02 | locus YFR010W, strain ubp6, stronger effect = lower value 0.93 | locus YGL078C, strain dbp3, stronger effect = lower value 0.992 | locus YGL086W, strain mad1, stronger effect = lower value 0.981 | locus YGL167C, strain pmr1, stronger effect = lower value 0.972 | locus YGL173C, strain kem1, stronger effect = lower value 0.973 | locus YGL227W, strain vid30, stronger effect = lower value 0.969 | locus YGL240W, strain doc1, stronger effect = lower value 0.958 | locus YGL248W, strain PDE1, stronger effect = lower value 1.04 | locus YGL253W, strain hxk2, stronger effect = lower value 1.01 | locus YGR135W, strain pre9, stronger effect = lower value 0.988 | locus YGR252W, strain gcn5, stronger effect = lower value 1.02 | locus YHR013C, strain ard1, stronger effect = lower value 1.05 | locus YHR027C, strain rpn1, stronger effect = lower value 0.975 | locus YHR030C, strain SLT2, stronger effect = lower value 1.02 and 0.992 | locus YHR079C, strain IRE1 (second series), stronger effect = lower value 0.999 | locus YHR079C, strain IRE1, stronger effect = lower value 0.957 | locus YHR094C, strain hxt1, stronger effect = lower value 0.989 | locus YHR129C, strain ARP1, stronger effect = lower value 1.02 | locus YHR142W, strain chs7, stronger effect = lower value 1.03 | locus YHR200W, strain rpn10, stronger effect = lower value 0.978 | locus YIL066C, strain RNR3, stronger effect = lower value 1.02 | locus YIL073C, strain SPO22, stronger effect = lower value 0.985 | locus YIL125W, strain kgd1, stronger effect = lower value 1.01 | locus YIR030C, strain dcg1, stronger effect = lower value 0.992 | locus YJL092W, strain hpr5, stronger effect = lower value 0.996 | locus YJL095W, strain BCK1 (second series), stronger effect = lower value 0.978 | locus YJL095W, strain BCK1, stronger effect = lower value 1.06 and 0.982 | locus YJL115W, strain asf1, stronger effect = lower value 0.972 | locus YJL129C, strain trk1, stronger effect = lower value 0.985 | locus YJL134W, strain LCB3, stronger effect = lower value 1.01 | locus YJL154C, strain vps35, stronger effect = lower value 0.978 | locus YJL164C, strain tpk1, stronger effect = lower value 0.977 | locus YJL166W, strain qcr8, stronger effect = lower value 0.956 | locus YJL168C, strain set2, stronger effect = lower value 0.995 | locus YJL187C, strain SWE1 (second series), stronger effect = lower value 1.02 | locus YJL187C, strain SWE1, stronger effect = lower value 0.982 | locus YJR043C, strain POL32, stronger effect = lower value 1.02 | locus YJR066W, strain TOR1, stronger effect = lower value 0.945 | locus YKL009W, strain mrt4, stronger effect = lower value 1.12 | locus YKL068W, stronger effect = lower value 1.01 | locus YKL085W, strain MDH1 (second series), stronger effect = lower value 1.01 | locus YKL085W, strain MDH1, stronger effect = lower value 1.01 | locus YKL160W, strain elf1, stronger effect = lower value 1.02 | locus YKL190W, strain CNB1, stronger effect = lower value 1.02 | locus YKR001C, strain vps1, stronger effect = lower value 0.979 | locus YKR026C, strain gcn3, stronger effect = lower value 0.972 | locus YKR091W, strain srl3, stronger effect = lower value 0.983 | locus YLL001W, strain dnm1, stronger effect = lower value 0.981 | locus YLL026W, stronger effect = lower value 0.99 | locus YLL041C, strain sdh2, stronger effect = lower value 0.998 | locus YLR027C, strain aat2, stronger effect = lower value 0.993 | locus YLR039C, strain RIC1, stronger effect = lower value 1.03 | locus YLR058C, strain SHM2, stronger effect = lower value 1.03 | locus YLR102C, strain apc9, stronger effect = lower value 0.987 | locus YLR113W, strain HOG1, stronger effect = lower value 0.999 | locus YLR221C, strain rsa3, stronger effect = lower value 0.952 | locus YLR258W, strain gsy2, stronger effect = lower value 1.01 | locus YLR262C, strain YPT6 (second series), stronger effect = lower value 0.965 | locus YLR262C, strain YPT6, stronger effect = lower value 1.03 | locus YLR268W, strain sec22, stronger effect = lower value 0.961 | locus YLR320W, strain mms22, stronger effect = lower value 0.951 | locus YLR330W, strain CHS5, stronger effect = lower value 1.03 | locus YLR342W, strain FKS1 (second series), stronger effect = lower value 1.01 | locus YLR342W, strain FKS1, stronger effect = lower value 1 | locus YLR357W, strain rsc2, stronger effect = lower value 1.04 | locus YLR370C, strain arc18, stronger effect = lower value 1 | locus YLR371W, strain rom2, stronger effect = lower value 0.976 | locus YLR384C, strain iki3, stronger effect = lower value 0.992 | locus YLR418C, strain cdc73, stronger effect = lower value 1.03 | locus YML016C, strain PPZ1, stronger effect = lower value 1.02 | locus YML032C, strain rad52, stronger effect = lower value 0.999 | locus YML120C, strain ndi1, stronger effect = lower value 0.95 | locus YML124C, strain tub3, stronger effect = lower value 0.994 | locus YMR058W, strain fet3, stronger effect = lower value 0.983 | locus YMR078C, strain ctf18, stronger effect = lower value 0.989 | locus YMR125W, strain sto1, stronger effect = lower value 0.998 | locus YMR129W, stronger effect = lower value 0.989 | locus YMR205C, strain PFK2, stronger effect = lower value 0.955 | locus YMR223W, strain ubp8, stronger effect = lower value 1.04 | locus YMR231W, strain pep5, stronger effect = lower value 0.971 | locus YMR307W, strain GAS1, stronger effect = lower value 1.06 | locus YNL067W, strain RPL9B, stronger effect = lower value 1.02 | locus YNL071W, strain lat1, stronger effect = lower value 0.958 | locus YNL183C, strain NPR1, stronger effect = lower value 0.949 | locus YNL209W, strain ssb2, stronger effect = lower value 0.978 | locus YNL233W, strain BNI4, stronger effect = lower value 1.02 | locus YNL248C, strain rpa49, stronger effect = lower value 0.995 | locus YNL250W, strain rad50, stronger effect = lower value 1.01 | locus YNL271C, strain bni1, stronger effect = lower value 0.993 | locus YNL298W, strain CLA4, stronger effect = lower value 0.993 | locus YNL307C, strain MCK1, stronger effect = lower value 0.997 | locus YNL322C, strain KRE1 (second series), stronger effect = lower value 0.98 | [2] 1.02 | locus YNR049C, strain mso1, stronger effect = lower value 0.993 | locus YNR052C, strain pop2, stronger effect = lower value 1.01 | locus YOL012C, strain htz1 1.37 | locus YOL147C, strain pex11, stronger effect = lower value 0.99 | locus YOR001W, strain rrp6, stronger effect = lower value 0.935 | locus YOR061W, strain CKA2, stronger effect = lower value 1.02 | locus YOR069W, strain VPS5, stronger effect = lower value 1.01 | locus YOR070C, strain gyp1, stronger effect = lower value 0.994 | locus YOR080W, strain dia2, stronger effect = lower value 0.981 | locus YOR083W, strain WHI5, stronger effect = lower value 0.972 | locus YOR106W, strain vam3, stronger effect = lower value 0.998 | locus YOR136W, strain idh2, stronger effect = lower value 0.982 | locus YOR144C, strain elg1, stronger effect = lower value 0.99 | locus YOR184W, strain ser1, stronger effect = lower value 0.985 | locus YOR231W, strain MKK1, stronger effect = lower value 0.988 | locus YOR265W, strain rbl2, stronger effect = lower value 0.987 | locus YOR270C, strain vph1, stronger effect = lower value 0.981 | locus YOR290C, strain snf2, stronger effect = lower value 1.01 | locus YOR316C, strain cot1, stronger effect = lower value 1 | locus YPL051W, strain arl3, stronger effect = lower value 1.03 | [3] 1.02 | locus YPL078C, strain atp4, stronger effect = lower value 1.03 | locus YPL106C, strain sse1, stronger effect = lower value 0.988 | locus YPL240C, strain hsp82, stronger effect = lower value 0.983 | locus YPL256C, strain CLN2, stronger effect = lower value 1 | locus YPR119W, strain clb2, stronger effect = lower value 0.992 | locus YPR141C, strain kar3, stronger effect = lower value 0.999 | locus YPR163C, strain tif3, stronger effect = lower value 1 | locus YPR167C, strain met16, stronger effect = lower value 1.03 | strain wtn01, stronger effect = lower value 0.962

O=Nc1ccc2oc(=O)ccc2c1
inactive: [1] 0.945 | locus YAL040C, strain CLN3, stronger effect = lower value 0.985 | locus YCL061C, strain MRC1 (second series), stronger effect = lower value 0.973 | locus YDR363W, strain ESC2, stronger effect = lower value 0.917 | locus YER002W, strain NOP16, stronger effect = lower value 1.01 | locus YGR078C, strain PAC10, stronger effect = lower value 0.98 | locus YMR263W, strain SAP30, stronger effect = lower value 0.989 | locus YNL175C, strain NOP13, stronger effect = lower value 0.994 | locus YNL197C, strain WHI3, stronger effect = lower value 0.989 | locus YNL224C, strain SQS1, stronger effect = lower value 0.995 | [2] 1 | locus YOR083W, strain WHI5 (second series), stronger effect = lower value 0.906 | [3] 0.896 | locus YPL241C, strain CIN2, stronger effect = lower value 0.999
active: locus YGR229C, strain SMI1, stronger effect = lower value 0.846
